Only some compounds are listed: those with a hit (about 27% of all), similar ones and a draw of the others.
EphB4 antag – EphB4-ephrin-B2 interaction antagonism; hit rate 0.15% among 97,000; P54760; EphB4 LBD / TNYL-RAW-Alexa532 peptide, fluorescence polarization; inhibition, % at 7 µM;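 active means inhibition above the screen-wide mean inhibition plus 3 SD, cut at about 15% in these data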;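 further: 0% = DMSO wells and 100% = excess unlabeled TNYL-RAW peptide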
CYP2C19 activ – activators of human cytochrome P450 2C19. 96,000 tested, under 10 active. activation factor at 5 µM. P33261. recombinant CYP2C19, luciferin-H EGE luminescence; stronger effect = higher value; 0 = fully inhibited enzyme, 1 = untreated enzyme;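 active means activation factor of at least 2 at 5 µM in the primary screen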;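 further: 0 = wells with 2.5 mM tranylcypromine and 1 = vehicle-only wells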
CYP2C9 inh – inhibitors of human CYP2C9. CYP2C9 Supersomes, luciferin-H conversion, luminescence. AID 777. inhibition, % at 5 µM. hit rate 20% among 96,000;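 active means blocking of liver enzyme CYP2C9 beyond about 50% at 5 µM, limit read from the data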
Target sequence (P11712 whole entry, looked up): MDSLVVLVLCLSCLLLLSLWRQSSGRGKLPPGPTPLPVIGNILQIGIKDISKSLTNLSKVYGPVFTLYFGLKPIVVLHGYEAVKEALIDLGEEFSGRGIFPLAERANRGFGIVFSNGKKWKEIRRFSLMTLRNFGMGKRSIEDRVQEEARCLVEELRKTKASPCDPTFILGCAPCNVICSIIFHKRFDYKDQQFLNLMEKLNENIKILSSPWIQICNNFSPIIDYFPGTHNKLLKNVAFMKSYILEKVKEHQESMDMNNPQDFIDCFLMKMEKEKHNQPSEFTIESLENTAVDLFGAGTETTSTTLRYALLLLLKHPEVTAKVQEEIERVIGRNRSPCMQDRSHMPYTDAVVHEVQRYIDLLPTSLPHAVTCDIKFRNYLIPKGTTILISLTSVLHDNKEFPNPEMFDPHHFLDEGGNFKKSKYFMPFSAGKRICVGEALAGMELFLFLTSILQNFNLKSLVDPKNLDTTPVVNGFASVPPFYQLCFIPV
CYP2C19 inh – blocks human cytochrome P450 2C19; inhibition, % at 5 µM; P33261; AID 778; hit rate 21% among 96,000; CYP2C19 Supersomes, luciferin-H EGE luminescence, 30 min;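 active means CYP2C19 inhibition above a set limit at 5 µM in the primary screen, cut at about 50% in these data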;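 further: plate controls were negative control wells for no effect and 2.5 mM tranylcypromine positive control for full effect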
CYP2C9 activ – increases human cytochrome P450 2C9 activity. P11712. recombinant CYP2C9, luciferin-H conversion, luminescence; stronger effect = higher value; factor 1 = untreated enzyme, 0 = blocked. activation factor at 5 µM. hit rate 1.4% among 96,000. AID 1024;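 active means activation factor of 2 or more for CYP2C9 at a 5 µM dose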;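 further: 0 = sulfaphenazole-blocked wells and 1 = vehicle-only wells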
* hit, by the source's call; . = no result given.

SMILES	EphB4 antag	CYP2C19 activ	CYP2C9 inh	CYP2C19 inh	CYP2C9 activ
COc1cc(N2C(=O)CSC23C(=O)Nc2ccccc23)cc(OC)c1OC (stereo unspecified)	-3.3	0.8	19.4	21.3	0.8
O=C(NC1CC1)C1=NOC(CNc2ncc(C(F)(F)F)cc2Cl)C1 (stereo unspecified)	-2.7	0.2	-138.8	84.6*	2.4*
COC(=O)Nc1sc2c(c1C(=O)NCc1ccco1)CCC2	-5.4	0.9	34.1	10.1	0.7
CC(C)(C)n1nnnc1C(c1cccc(C#N)c1)N1CCN2CCCC2C1 (stereo unspecified)	-4.6	1.1	-4.5	-12.9	1
Cc1cccc(Cn2cnc3c(nnn3Cc3ccccc3F)c2=O)c1	-1.5	0.5	-183.4	51.6*	2.8*
Clc1ccccc1-c1nnc2sc(-c3ccncc3)nn12	-2.6	0.2	34.5	80.5*	0.7
O=c1c2ccc(Cl)cc2[nH]c(=S)n1Cc1cccnc1	-1.5	0.4	43.8	55.8*	0.6
COc1ccc(CCN(Cc2cc3cc(C)cc(C)c3nc2Cl)C(=O)C2CC2)cc1	7.8	0.6	38.9	36.6	0.6
Oc1[nH]c2ccccc2c1OCc1ccncc1	-7.9	0.7	34.6	33.9	0.7
CC(CCc1ccccc1)NC(=O)c1cccnc1 (stereo unspecified)	1.1	1	-13.9	4.1	1.1
Cc1cc(C)c(C)c(OCc2nc(-c3cccnc3)no2)c1	-2.3	0.3	21.5	68.3*	0.8
Cc1cc(C)cc(-c2nnc(SCC(=O)NCc3cccs3)o2)c1	-0.8	0.5	-10.4	46.6	1.1
O=C(NCCCn1ccnc1)C(=O)NCc1ccc(Cl)cc1	-4.3	.	.	.	.
O=C(NC(Cc1ccccc1)C(=O)N1CCN(c2ccccn2)CC1)c1ccco1 (stereo unspecified)	-1.4	0.8	10.3	20.8	0.9
CN(CC(=O)NCCc1ccccc1)S(=O)(=O)c1ccc(Br)cc1	-1.4	0.5	-76.3	47.0	1.8
COC(=O)CCC(=O)Nc1ccc(OC)cc1	2.1	1.1	0.7	-5.6	1
CC(=O)c1ccc(-n2c(C)ccc2-c2ccccc2)cc1	3.0	0.1	79.7*	91.2*	0.2
Cc1ccnc(NC(=O)CN(C)S(=O)(=O)c2cccc3nsnc23)c1	2.9	0.8	76.9*	20.9	0.2
C/C(=N/NS(=O)(=O)c1ccc(Cl)cc1)c1cccc(NC(=O)c2ccc(Cl)cc2Cl)c1	-10.6	0.3	97.3*	74.6*	0
O=S(=O)(Nc1ccc2c(c1)nc1n2CCOC1)c1ccc(Cl)cc1	-4.3	0.5	73.1*	48.6	0.3
Cc1c(C(=O)N2CCOCC2)oc2ccc(S(=O)(=O)N3CCCC3)cc12	-1.0	.	.	.	.
COc1ccc(-c2cn3c(C)c(C(=O)N4CCCc5ccccc54)sc3n2)cc1	-6.0	.	.	.	.
Cc1ccc(-n2c(SCC(=O)NC3CCCCC3)nc3c(c2=O)SCC3)cc1	.	0.8	8.4	24.1	0.9
O=C(Nc1ccccc1Cl)N1CCN(c2ccccn2)CC1	-3.6	.	.	.	.
Cc1ccc(-n2nnc3c(=O)oc4ccccc4c32)cc1	1.3	1	13.4	2.4	0.9
SMILES	EphB4 antag	CYP2C19 activ	CYP2C9 inh	CYP2C19 inh	CYP2C9 activ
Cc1ccc(C(=O)Nc2ccc(Cl)cn2)cc1S(=O)(=O)N1CCOCC1	-6.8	1.1	5.9	-5.4	0.9
CCc1c(C)nc2ncnn2c1N1CCC(C(=O)Nc2ccccc2)CC1	-1.1	0.1	65.5*	95.0*	0.3
COc1cccc(C2=NO[C@@H]3C(=O)N(Cc4ccccc4)C(=O)[C@H]23)c1OC	7.2	0	88.4*	97.2*	0.1
COc1ccc(-c2nnc3sc(C4CCCCC4)nn23)cc1OC	-0.4	0.7	27.2	28.1	0.7
CC(OC(=O)c1ccccc1NCc1ccco1)C(=O)Nc1ncc(Cl)cc1Cl (stereo unspecified)	.	0.3	80.7*	66.4*	0.2
CC1CN(S(=O)(=O)c2ccc(NC(=O)CCCN3C(=O)c4ccccc4C3=O)cc2)CC(C)O1 (stereo unspecified)	-0.7	0.7	50.2*	27.8	0.5
CCCN(CCC)C(=O)Cn1c(=O)n(CCC(=O)NCCc2ccccc2)c(=O)c2ccccc21	3.7	0.8	72.3*	17.4	0.3
Cc1ccc(S(=O)(=O)N2CCCC(C(=O)NCCC3=CCCCC3)C2)cc1 (stereo unspecified)	3.9	0.9	12.9	11.3	0.9
